Giardia FBPA inh – blocks Giardia fructose-bisphosphate aldolase activity; A8B2U2; purified Giardia FBPA; Potency, µM (titrated, usually from 59.6 µM), without a hit: at the highest dose activity, negative = inhibition, usual class: inhibitors; actives 0.71% (n = 290,000); AID 2451; further: potency means the concentration at half of the fitted maximal effect; on the % scale 0 is the no-effect control and ±100 the full control effect; nearly all actives have a fitted effect of over 55% in size
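40 nM FBPA preincubated 10 min at RT with compound (up to 57.5 uM final), then substrate plus GAPDH/TPI/NAD/arsenate coupling and diaphorase/resazurin added. Fluorescence read after 20 min at RT, 525/598 nm.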
NS1 function inh – inhibitors of influenza NS1 protein function; Potency, µM (highest dose often 46.1 µM), inactives show at the highest dose activity, positive = more growth; actives 0.4% (n = 270,000); AID 2326; calls by dose curve; further: potency means the concentration at half of the fitted maximal effect; actives are rising curves; nearly all actives have a fitted effect of over 50% in size
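Compounds were scored for reversing the slow growth caused by influenza A NS1 in S. cerevisiae, measured by optical density at 600 nm. Assay medium contained 2% galactose at pH 6.0; NS1-free yeast of the same strain were the positive control.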
LmPK inhibitor – blocks Leishmania mexicana pyruvate kinase activity; Potency, µM (highest dose often 57.5 µM), inactives show top-dose activity change, negative = inhibition, hits mostly inhibitors; purified LmPK, Kinase-Glo ATP luminescence, 1 h; actives 0.37% (n = 290,000); further: potency means the concentration at half of the fitted maximal effect; on the % scale 0 is the no-effect control and ±100 the full control effect
Target sequence (Q27686 whole entry, looked up): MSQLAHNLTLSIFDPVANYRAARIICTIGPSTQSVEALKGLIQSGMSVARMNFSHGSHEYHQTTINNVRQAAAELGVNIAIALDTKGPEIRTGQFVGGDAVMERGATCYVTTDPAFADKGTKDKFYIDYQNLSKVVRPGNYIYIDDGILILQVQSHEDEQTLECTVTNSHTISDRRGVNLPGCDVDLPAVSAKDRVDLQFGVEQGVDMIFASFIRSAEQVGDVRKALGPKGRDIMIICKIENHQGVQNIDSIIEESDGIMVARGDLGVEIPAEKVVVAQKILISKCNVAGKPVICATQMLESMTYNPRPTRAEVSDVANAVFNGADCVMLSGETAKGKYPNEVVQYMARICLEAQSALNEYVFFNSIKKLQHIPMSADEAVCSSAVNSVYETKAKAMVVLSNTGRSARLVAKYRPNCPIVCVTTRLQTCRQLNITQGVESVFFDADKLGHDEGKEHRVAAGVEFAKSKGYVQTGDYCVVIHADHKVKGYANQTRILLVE
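ATP generated from ADP (0.1 mM) and PEP (0.5 mM) by 0.1 nM LmPK over 1 h at room temperature (pH 7.2 imidazole buffer) was detected by coupled luciferase luminescence. Values were normalized to uninhibited and no-enzyme wells.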
Shiga toxin inh – inhibitors of Shiga toxin in Vero cells; actives 9.2% (n = 290,000); Vero cells, Shiga toxin protein synthesis inhibition reporter; inhibition, % at 38.7 µM; in the data active means inhibition mostly above about 28%, no sharp cut-off; inactive means mostly below about 43%; further: 0% is about no effect
CHX counter – affects cycloheximide protein synthesis inhibition readout, counter-screen | cell reporter, cycloheximide protein synthesis inhibition counterscreen | max response, % | actives 12% (n = 300,000) | AID 2314; in the data active means max response mostly above about 13%, no sharp cut-off; inactive means mostly below about 14%; further: read at 38.3 µM for the half of the compounds with a filed dose; 0% is about no effect
* = called active by the depositor; u = inconclusive; x = not tested or not shown; [ ] = another dose, or the depositor's remark. The list is not random: actives were taken first. Their share in the collection is about 14%. Unless noted, the call rests on the fitted dose curve; in most records, active means well fitted curve in the direction sought with a large enough effect; inconclusive means small, poorly fitted or top-dose-only effect, or another doubt; inactive means no such curve, though single readings can be large; an effect the other way counts as inactive or inconclusive.

SMILES	Giardia FBPA inh	NS1 function inh	LmPK inhibitor	Shiga toxin inh	CHX counter
Cc1ccc(C2Nc3ccc4ccccc4c3C3=C2C(=O)CC(C)(C)C3)o1 (stereo not drawn)	-8.0%	4.3%	-0.7%	28.9	12.6*
Cc1cc(C)c(S(=O)(=O)Nc2ccc(O)cc2)cc1C	-3.2%	-0.8%	4.8%	-12.9	-3.2
Cc1ccc(NC(=O)N2CCc3ccccc3C2)c(C)c1	-12.8%	-9.1%	-2.5%	64.9*	42.1*
O=C(Nc1ccnn1C1CCN(Cc2ccn[nH]2)CC1)c1ccccc1	x	-3.7%	-12.0%	-26.1	0.8
C=CCOc1cccc(/C=N/NC(=O)CC(=O)NC2CCCCC2)c1	x	10.8%	-2.5%	-30.3	-1.5
CC(=O)N[C@@H](Cc1ccc(O)cc1)CN1C(N)=NC[C@@H]1CC(C)C	2.4%	-5.0%	-0.1%	-2.5	-0.7
CCn1cc(Cl)c(C(=O)Nc2cc(C(=O)OC)cc(C(=O)OC)c2)n1	2.7%	1.5%	2.5%	-8.1	-3.7
O=C(COC(=O)c1c2c(nc3ccccc13)/C(=C\c1cccs1)CCC2)Nc1ccccc1	-5.2%	24.2%	4.0%	9.8	0.1
Cc1nn(-c2ccccc2)c(C)c1/C=N/NC(=O)c1cnccn1	-3.0%	-0.7%	-2.0%	40.2	15.8*
CCC(C)NC(=O)[C@@H]1CSC2c3ccccc3C(=O)N21 (stereo partly drawn)	-7.7%	5.2%	-8.6%	-11.9	0.7
C/C(=N\Nc1ccccc1Cl)c1ccc(-n2ccnc2)cc1	-1.6%	-6.8%	3.8%	99.7*	31.4*
CC(C)C[C@H](NC(=O)[C@H]1O[C@@H]1C(=O)O)C(=O)NCCCCN=C(N)N	4.6%	x	x	-5.2	-4.6
COc1ccc(N2C(=O)C3CCCN3C2=S)cc1 (stereo not drawn)	-1.4%	-6.7%	-1.4%	-5.3	-1.0
c1ccc(-n2nnnc2SCc2cn3ccccc3n2)cc1	-8.3%	-3.9%	2.3%	8.4	5.1
CCOc1ccc(CNc2nc3ccccc3n2C)cc1	-5.3%	-9.2%	-0.1%	x	38.8*
Cc1cccc(-c2nn(C(=S)Nc3ccccc3)cc2-c2ccnc3ccccc23)n1	-28.3%	x	x	2.1	14.3
O=C(Nc1ccccc1)C1CC2CCC1C2 (stereo not drawn)	8.3%	8.7%	-4.6%	22.4	12.4
COc1ccc(OC)c(/C=C/c2nc3ccccc3[nH]c2=O)c1	-13.6%	-7.2%	10.1%	-3.1	-2.7
COc1ccc(-c2cn3cccc(C)c3n2)cc1Br	-3.2%	-16.8%	-13.7%	150.3*	76.0*
COC(=O)c1cnc2ccccc2n1	-2.4%	4.7%	-6.0%	28.8	15.8*
CC1(C)Cc2c(cnn2-c2cccc(F)c2)C(NC(=O)CCc2cnccn2)C1 (stereo not drawn)	7.5%	-8.0%	0.3%	19.2	41.0*
CCOC(=O)c1c(C)[nH]c(C(=O)COC(=O)CNC(=O)c2ccc(Cl)cc2)c1C	7.0%	-1.2%	0.0%	-5.4	-3.6
O=C(N/N=C/C(Br)=C/c1ccccc1)C(O)c1ccccc1 (stereo not drawn)	-1.5%	-11.5%	0.0%	74.1*	44.0*
CC(C)CNC(=O)Nc1ccc(F)c(Cl)c1	-6.0%	-31.3%	-1.2%	40.1	26.1*
CN(C(=O)COC(=O)c1sc2ccccc2c1Cl)C1CCCCC1	2.8%	-17.7%	-5.3%	54.7*	17.3
SMILES	Giardia FBPA inh	NS1 function inh	LmPK inhibitor	Shiga toxin inh	CHX counter
CC(C)(C)c1cc(CCC(=O)NCc2ccncc2)cc(C(C)(C)C)c1O	x	16.2%	-8.8%	24.4	19.5*
C[C@@]1(C(NC(=O)c2ccc(-c3ccccc3)cc2)c2ccc(Cl)cc2)C[C@H]1C1CCCCC1 (stereo partly drawn)	5.0%	x	x	x	x
C/C(=N\Nc1ccc(C(=O)O)cc1)c1ccc(-n2ccnc2)cc1	0.0%	x	7.3%	88.1*	73.6*
CC1CCC2C(=O)N3CCCC3C(=O)N2C1c1ccc(Br)cc1 (stereo not drawn)	-3.0%[12.9 µM]	x	x	x	x
O=C(N/N=C1/C[C@@H](O)[C@@H](O)[C@@H]2[C@@H]3C(=O)N(C4CCCCC4)C(=O)[C@H]3CC[C@H]12)OCc1ccccc1	-3.9%[12.9 µM]	x	x	x	x
COc1cccc(-c2ncc3ccccn23)c1	0.6%	4.3%	u	71.2*	36.3*
CNC(=O)/C(=N\O)c1ccccc1	1.9%	-8.3%	-2.1%	45.1*	15.2
CC(=O)c1ccc(-c2cccc(C3C4C=CCCC4(C)C(=O)N3Cc3ccccc3)c2)cc1 (stereo not drawn)	-3.2%	x	x	-4.6	14.4
CCOc1cccc(/C=N/N2C(C)CCCC2C)c1O (stereo not drawn)	3.8%	0.5%	-4.9%	46.0	30.5*
Cc1cc(C)n(CC(=O)N/N=C/c2cccs2)n1	-4.5%	23.7%	-6.9%	79.0*	39.7*
CC(=O)c1cccc(NC(=O)c2cnn3ccccc23)c1	-4.8%	-21.1%	-0.9%	59.1*	89.3*
O=C(/C=C/c1ccccc1[N+](=O)[O-])Nc1cccnc1	0.6%	-5.4%	-16.2%	44.8*	35.7*
Cc1cc(C(=O)N/N=C/c2c(C)nn(-c3ccccc3)c2C)n[nH]1	0.7%	-0.4%	2.4%	55.4*	17.6*
Cc1ccc(-c2cc(C(=O)N3CCN(C(=O)c4ccco4)CC3)[nH]n2)cc1C	14.6%	4.1%	-2.3%	19.7	8.5
COC(=O)CN1CCN(C(=O)c2ccco2)CC1	x	8.2%	-0.8%	-1.1	0.9
CCN1CCN(c2cc(=O)n3ccccc3n2)CC1	1.0%	-10.8%	-0.5%	-5.5	-2.5
O=C(NCc1ccco1)c1ccc2nc3sc4c(c3c(=O)n2c1)CCCC4	-20.4%	-3.4%	0.4%	98.9*	60.0*
O=C(c1ccccc1)c1coc2ccc(O)c(Cl)c12	-23.5%	-148.1%	0.4%	117.6*	67.4*
CCCOc1ccc(CCC(=O)N/N=C/c2ccco2)cc1	-0.4%	-3.9%	1.3%	18.8	-1.2
CCOC(=O)C(=O)N(CC)C1CCS(=O)(=O)C1 (stereo not drawn)	0.2%	-1.9%	19.4%	10.2	8.9*
COc1cc2ccccc2cc1C(=O)Nc1ccc(O)cc1	-10.7%	-5.5%	3.9%	62.8*	44.4*
CN(C)/C=C/C(=O)c1ccc(Oc2ccccc2)cc1	-7.2%	-47.9%	-12.9%	82.9*	34.2*
CCOc1ccc(-c2ccc(SC)nn2)cc1	-0.7%	x	5.01µM*	-17.3	-9.0
O=C(COc1cc2oc(=O)cc(-c3ccccc3)c2cc1Cl)NC(Cc1c[nH]c2ccc(O)cc12)C(=O)O (stereo not drawn)	-0.9%	-6.8%	9.0%	-7.2	4.9
c1ccc2c(-c3csc(-c4ccncc4)n3)c[nH]c2c1	-13.2%	-41.8%	-1.2%	96.1*	44.7*
SMILES	Giardia FBPA inh	NS1 function inh	LmPK inhibitor	Shiga toxin inh	CHX counter
O=C(O)c1ccc(NC(=O)c2ccccc2NC(=O)c2cccc(Br)c2)cc1	-2.9%	-8.3%	-0.6%	x	-1.6
O=C1[C@H]2[C@H]3[C@H](O)[C@H](O)C/C(=N/OC[C@@H](O)COCc4ccco4)[C@@H]3CC[C@@H]2C(=O)N1c1cccc(Oc2ccccc2)c1	0.0%[12.9 µM]	x	x	x	x
CCOc1cc(/C=N/NC(=O)c2cc(C3CC3)[nH]n2)ccc1O	1.4%	-1.2%	5.1%	23.6	6.0
O=C(NN=C1CCCC1)c1n[nH]c2c1CCCC2	-0.1%	5.1%	28.2µM*	59.0*	31.7*
Cc1ccccc1C(=O)OCCN1CCOCC1	-9.1%	11.7%	-3.6%	-2.2	23.4*
COc1cccc(-c2ccc(SCC(=O)N3CCOCC3)nn2)c1	-5.1%	x	-19.3%	21.9	1.8
CN(C)CCCN(C(=O)c1ccc2ccccc2c1)c1nc2cc3c(cc2s1)OCO3	-10.8%	-3.9%	3.1%	-17.4	-2.5
CCOP(=O)(OCC)/C(C#N)=C/c1c[nH]c2ccccc12	1.8%	3.7%	0.1%	7.1	-2.0
CC[C@H](C)[C@H](NC(=O)[C@H](CO)NC(=O)[C@H](C)NC(=O)[C@H](C)NC(=O)[C@H](CCC(N)=O)NC(=O)[C@H](CCCCN)NC(=O)[C@H](CCCN=C(N)N)NC(=O)[C@@H](N)CS)C(=O)N[C@@H](CCCCN)C(=O)N[C@H](C(=O)N[C@@H](C)C(=O)N[C@H](C(=O)N[C@@H](CO)C(=O)O)C(C)C)C(C)C	4.3%	x	x	12.8	-5.5

Compound activity (PubChem)
